Test results from PubChem BioAssay (NCI).
This is part of a sample that, as a whole, favours compounds with a hit. Of some 79,000 tested, about 15% had one in any assay. Cut-off read from the data, not from the text of the source: active = growth inhibition above about 70%; inactive = the rest.

Columns and labels:
[1] = NCI Yeast Anticancer Drug Screen. Data for the rad50 strain (AID 155);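 note: 0% = growth of vehicle-only cultures of the same strain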; settings: S. cerevisiae rad50 strain growth inhibition; at 50.0 µM; active compounds read high
Outline: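 Relative growth inhibition (compound vs vehicle) was measured in yeast with a defined repair-gene alteration.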

[2] = NCI Yeast Anticancer Drug Screen. Data for the mec2-1 strain (AID 157); settings: S. cerevisiae mec2-1 strain, at 50.0 µM, active compounds read high
Outline: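 Test agents were screened against the mec2-1 yeast strain, with defined DNA repair or cell cycle alteration. Growth was scored as inhibition against vehicle-only controls.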

[3] = NCI Yeast Anticancer Drug Screen. Data for the sgs1 mgt1 strain (AID 161);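 note: 0% = growth of cultures given vehicle only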; settings: S. cerevisiae sgs1 mgt1 strain, at 50.0 µM, active compounds read high
Outline: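 Inhibition of yeast growth, normalised to vehicle-treated controls, is reported for a strain bearing genetic alterations in DNA damage repair.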

[4] = NCI Yeast Anticancer Drug Screen. Data for the cln2 rad14 strain (AID 165);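 note: 0% = growth equal to vehicle treated cultures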; settings: S. cerevisiae cln2 rad14 strain, at 50.0 µM, active compounds read high
Outline: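 Growth of compound-exposed yeast (cln2 rad14 genotype) measured and expressed as inhibition relative to vehicle.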

[5] = NCI Yeast Anticancer Drug Screen. Data for the bub3 strain (AID 167); settings: S. cerevisiae bub3 mutant strain, at 50.0 µM, active compounds read high
Outline: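 Screening used yeast with an engineered genetic alteration affecting cell cycle control. Compound-exposed cultures were compared with vehicle cultures, and reduced growth was taken as inhibition.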

[6] = NCI Yeast Anticancer Drug Screen. Data for the mlh1 rad18 strain (AID 175); settings: S. cerevisiae mlh1 rad18 strain growth inhibition; at 50.0 µM; active compounds read high
Outline: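 In this whole-cell yeast screen, a strain with altered DNA damage repair is challenged with compound, and its growth is measured against matched vehicle-treated controls.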

Measured: growth inhibition

NC(Cc1cccc2ccccc12)C(=O)O (stereo not given)
inactive: [1] 14.3% | [2] -1.2% | [3] 10.4% | [4] -48.1% | [5] -7.3% | [6] 5.5%

CC1CCCC(C)(c2ccccc2)/C1=N\Nc1ccc([N+](=O)[O-])cc1[N+](=O)[O-] (stereo not given)
inactive: [1] 36.2% | [2] 13.9% | [3] 9.65% | [4] 18% | [5] 2.1% | [6] 29.9%

CCC1(O)c2ccccc2CCC1C (stereo not given)
inactive: [1] 12.8% | [2] -15.8% | [3] -15.3% | [4] -29.9% | [5] -33.1% | [6] -19.9%

CCOC(=O)C(=O)C(C(=O)OCC)C(C)C(=O)OCC (stereo not given)
inactive: [1] 1.9% | [2] -8.3% | [3] 8.2% | [4] -41.1% | [5] 6.65% | [6] -11.2%

CCOc1c(OC)cc(C2c3cc4c(c(OCC)c3CC3COC(=O)C32)OCO4)cc1OC (stereo not given)
inactive: [1] 36.8% | [2] 16.1% | [3] 48.6% | [4] 28.1% | [5] 19.8% | [6] 0.25%

Cc1cc(O)c2c(c1)C(=O)C=CC2=O
inactive: [1] 6.7% | [2] 5.2% | [3] 1.3% | [4] 4.15% | [5] 10.3% | [6] -25.9%

CC1(C)CCc2c(cc3c(c2O)CCC(C)(C)O3)O1
inactive: [1] 4.6% | [2] 7.6% | [3] -10.7% | [4] 12.9% | [5] 9.05% | [6] 8.45%

O=C(NC(=O)c1ccccc1Cl)Nc1ccc(C(O)(C(F)(F)F)C(F)(F)F)cc1
inactive: [1] 53.8% | [2] 53.5% | [3] 58.4% | [4] 68.7% | [5] 34.3% | [6] 61.5%

COC(=O)C1CC2(C(=O)OC)CC(C(=O)OC)(CC(C(=O)OC)C2=O)C1=O (stereo not given)
inactive: [1] 9.55% | [2] -0.15% | [3] 14.1% | [4] 11.9% | [5] 18.5% | [6] 3.55%

N#CC(C#N)=C(O)/C(=C/c1ccc(Cl)cc1Cl)NC(=O)c1ccccc1
inactive: [1] 9.4% | [2] 1.15% | [3] -7.9% | [4] 7.9% | [5] -13.3% | [6] 14.3%

CN1C(=O)n2c(nc3ccccc32)C(N2CCOCC2)(N2CCOCC2)C1=O
inactive: [1] 44% | [2] 56.4% | [3] 62.9% | [4] 29.9% | [5] 31.4% | [6] 45.8%

COc1ccc(CNc2ncccn2)cc1
inactive: [1] 14.1% | [2] -23.7% | [3] 0.7% | [4] 9.5% | [5] -12% | [6] 13.5%

CCOC(=O)Cc1ccc2c(c1)sc1nc(-c3ccc(OC)cc3)cn12
inactive: [1] 38.8% | [2] 19.5% | [3] 21.2% | [4] 32.3% | [5] 31.1% | [6] 18.6%

O=C1NC(=O)C(c2ccc(O)cc2)N1 (stereo not given)
inactive: [1] -21.1% | [2] -14.8% | [3] -4.6% | [4] -30.9% | [5] 0.2% | [6] -10.2%

NC(=O)c1ccc2c(c1)-c1nc-2nc2[n-]c(nc3nc(nc4[n-]c(n1)c1ccc(C(N)=O)cc41)-c1ccc(C(N)=O)cc1-3)c1ccc(C(N)=O)cc21.[Co+2]
inactive: [1] -7.55% | [2] 4.65% | [3] 1.8% | [4] 29.2% | [5] 35% | [6] 4.35%

CCCCCCCC(CC#N)(CCCCC)CCCCCC (stereo not given)
inactive: [1] 16.6% | [2] -10.1% | [3] 11.9% | [4] -8.3% | [5] 7.1% | [6] 26.1%

O=C(SCc1ccccc1)N(c1ccccc1)c1ccccc1
inactive: [1] -0.55% | [2] 11.9% | [3] 0% | [4] 22.4% | [5] 12.4% | [6] 5.3%

CN(C)CCN1CC2C3CCCCC3=C3CCCCC3C2C1 (stereo not given)
inactive: [1] -0.45% | [2] 10.1% | [3] 31.9% | [4] -24.4% | [5] 23.8% | [6] 37.9%

SCc1ccc(-c2ccc(CS)cc2)cc1
inactive: [1] 4.65% | [2] 2.55% | [3] 40% | [4] 39.8% | [5] 39.1% | [6] 23.3%

Cn1c(=O)c2[nH]c(C3CCCCCC3)nc2n(C)c1=O
inactive: [1] 13.6% | [2] -9.7% | [3] -9.4% | [4] -4.1% | [5] 7.25% | [6] -1.8%

COc1ccc(/C=C2/N=C(c3ccccc3)OC2=O)cc1
inactive: [1] -2.75% | [2] -8.35% | [3] -0.3% | [4] -28.9% | [5] -1.75% | [6] -6.8%

COc1ccc2c(c1OC)CN1CCc3cc4c(cc3C1=C2)OCO4
inactive: [1] 15.9% | [2] -3.95% | [3] -9.95% | [4] 2.35% | [5] 8.15% | [6] 12.9%

COc1ccccc1CCCO
inactive: [1] -1.8% | [2] 1.2% | [3] 1.55% | [4] 11.2% | [5] 10.1% | [6] -3.1%

CCOC(=O)C1=C(C(=O)C(C)(C)C)C(c2ccc([N+](=O)[O-])cc2)C(C(=O)C(C)(C)C)=C(C(=O)OCC)N1
inactive: [1] 31.1% | [2] 21.4% | [3] 9.4% | [4] 27.4% | [5] 6.2% | [6] 14.3%

CNC1=C(Sc2ccc(Cl)cc2)C(=O)c2ccccc2C1=O
inactive: [1] -0.4% | [2] 19.4% | [3] 1.45% | [4] 3.25% | [5] 2.75% | [6] 0.35%

CCOC(=O)NN(C(=O)OCC)c1c(C)[nH]c2ccccc12
inactive: [1] 20.3% | [2] 10.6% | [3] 19.4% | [4] -10.6% | [5] 4.65% | [6] 24.5%

N#Cc1c(N2CCCC2)ncn(Cc2ccccc2)c1=S
inactive: [1] -10.9% | [2] -15.1% | [3] -8.4% | [4] -25.1% | [5] -5.1% | [6] -0.2%

Cc1cc(OCc2nnc3n2S(=O)(=O)c2ccccc2N3C)ccc1Cl
inactive: [1] 49.4% | [2] 2% | [3] -21.8% | [4] -0.75% | [5] -30.4% | [6] -22.4%

CN(C)CCCNc1nc(Cl)nc2nc(-c3ccccc3)c(-c3ccccc3)nc12
inactive: [1] 50.2% | [2] 31% | [3] 60.5% | [4] 36% | [5] 28.9% | [6] 61.2%

CCOC(=O)/C(=C/c1ccc(N(C)C)cc1)N(CC)CC
inactive: [1] -34.2% | [2] -10.2% | [3] -14.9% | [4] 13.4% | [5] 7.25% | [6] -18.6%

CCN(CC)Cc1ccc([NH-])c([NH-])c1.CCN(CC)Cc1ccc([NH-])c([NH-])c1.[Cl][Pt+2][Cl].[Cl][Pt+2][Cl].[Cl][Pt+2][Cl]
inactive: [1] 27.4% | [2] 36.6% | [3] 35.6% | [4] 25.6% | [5] 29.2% | [6] 48.5%

CCC(=O)c1ccc(F)cc1
inactive: [1] 10.2% | [2] -20.9% | [3] 4.5% | [4] 20.3% | [5] -5.3% | [6] 20.4%

c1ccc(C2=C(c3ccccc3)C2c2ccccc2)cc1
inactive: [1] 10.8% | [2] -8.95% | [3] -4.5% | [4] -21.1% | [5] -2.15% | [6] 7.15%

NC(=S)N/N=C/c1ccc(OC(F)(F)F)cn1
inactive: [1] 27.1% | [2] 28.1% | [3] 46.5% | [4] 10.3% | [5] 59.5% | [6] 40.6%

CC1(C)OCCS1
inactive: [1] -4.2% | [2] 18.1% | [3] 6.7% | [4] 18.6% | [5] 20.6% | [6] 13.9%

CCC(=O)N(C)c1ccccc1
inactive: [1] 22.4% | [2] 6.3% | [3] 0.75% | [4] 12.2% | [5] -0.35% | [6] -23.4%

O=C(CCCCC(=O)NC1c2ccccc2Oc2ccccc21)NC1c2ccccc2Oc2ccccc21
inactive: [1] 35.2% | [2] 12.1% | [3] 31% | [4] 32% | [5] 9.25% | [6] 31.4%

CN(C)CC(O)c1ccc(Cl)c2ccccc12 (stereo not given)
inactive: [1] 3.95% | [2] -20.9% | [3] -31.9% | [4] -30.1% | [5] -8.7% | [6] 1.75%

COCC1(c2ccccc2)C(=O)N(C)C(=O)N1C (stereo not given)
inactive: [1] -7.6% | [2] 2.5% | [3] -6.25% | [4] -6.3% | [5] -9.85% | [6] 5.25%

COc1ccccc1NC=O
inactive: [1] -1.5% | [2] -25.1% | [3] -3.65% | [4] 16.8% | [5] -7.4% | [6] 2.55%
